In PubChem BioAssay (NCATS):
Records with an inconclusive call do not appear. Active and inactive are the calls of the source. Unless noted, calls come from the whole dose curve.

The molecules below were run against Androgen receptor (Homo sapiens) (UniProt P10275) (assay: qHTS assay for small molecule agonists of androgen receptor signaling (AID 588515; active = well fitted curve in the direction sought with a large enough effect in the signal ratio, with a control signal flat; the % refers to the signal ratio; note: potency is the fitted concentration of half-maximal effect)). Conditions: AR-UAS-bla HEK293, beta-lactamase ratio, agonist 16 h; activation: active compounds read high.
Summary of the method: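 Stimulation of an AR-responsive β-lactamase reporter in GripTite HEK293 cells was measured after 16 h compound exposure at 37 °C, via CCF4 fluorescence after 2 h RT. EC50 from Hill fits, normalized to R1881 at 30 nM.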
% is set by controls: 0 for no effect and ±100 for the full control effect.

Chain of Androgen receptor (Homo sapiens) (P10275 whole entry, looked up): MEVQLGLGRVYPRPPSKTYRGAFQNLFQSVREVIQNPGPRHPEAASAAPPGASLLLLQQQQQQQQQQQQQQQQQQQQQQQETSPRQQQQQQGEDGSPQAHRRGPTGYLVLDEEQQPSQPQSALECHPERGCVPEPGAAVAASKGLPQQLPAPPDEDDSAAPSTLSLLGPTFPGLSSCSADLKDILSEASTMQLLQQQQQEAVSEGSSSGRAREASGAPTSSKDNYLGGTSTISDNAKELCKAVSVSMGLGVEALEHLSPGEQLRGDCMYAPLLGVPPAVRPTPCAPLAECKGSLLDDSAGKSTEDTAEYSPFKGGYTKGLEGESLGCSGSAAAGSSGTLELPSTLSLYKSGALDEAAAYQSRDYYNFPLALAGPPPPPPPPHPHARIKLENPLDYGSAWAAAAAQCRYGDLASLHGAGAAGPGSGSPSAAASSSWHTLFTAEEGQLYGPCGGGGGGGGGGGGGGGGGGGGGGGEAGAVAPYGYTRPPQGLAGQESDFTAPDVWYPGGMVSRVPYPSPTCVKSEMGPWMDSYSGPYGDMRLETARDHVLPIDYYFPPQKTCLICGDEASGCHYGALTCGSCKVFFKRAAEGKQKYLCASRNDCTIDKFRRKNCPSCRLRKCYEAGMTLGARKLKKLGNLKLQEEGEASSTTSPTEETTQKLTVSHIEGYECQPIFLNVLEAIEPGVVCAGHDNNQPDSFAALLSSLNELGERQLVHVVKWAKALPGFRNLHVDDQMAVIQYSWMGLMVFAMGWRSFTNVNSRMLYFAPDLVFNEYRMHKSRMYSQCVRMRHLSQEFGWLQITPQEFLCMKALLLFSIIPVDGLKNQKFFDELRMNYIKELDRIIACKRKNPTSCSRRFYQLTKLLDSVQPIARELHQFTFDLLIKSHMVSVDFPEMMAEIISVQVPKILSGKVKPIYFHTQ

SMILES	Potency	activation
CCC(=O)O[C@H]1CC[C@H]2[C@@H]3CCC4=CC(=O)CC[C@]4(C)[C@H]3CC[C@]12C	0.0089 µM (active)	–
COP(=S)(OC)Oc1ccc(Sc2ccc(OP(=S)(OC)OC)cc2)cc1	–	-10.3% (inactive)
O=C(NC(=O)c1c(F)cccc1F)Nc1cc(Cl)c(OC(F)(F)C(F)C(F)(F)F)cc1Cl (centres undefined)	–	-6.9% (inactive)

What follows are molecules tested against Androgen receptor (Homo sapiens) (UniProt P10275) (assay: qHTS assay for small molecule antagonists of androgen receptor signaling (AID 588516; active = well fitted curve in the direction sought with a large enough effect in the signal ratio, with a control signal flat, not every such curve was filed as active; the % refers to the signal ratio)). Conditions: AR-UAS-bla HEK293, beta-lactamase ratio, antagonist mode, 16 h; series mostly up to 76.8 µM; activity change, negative = inhibition: at the top concentration.
Summary of the method: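 Antagonist-mode qHTS: inhibition of R1881 (10 nM)-driven beta-lactamase expression in GripTite HEK 293 cells is measured after 16 h; values are Hill-derived IC50s normalized between R1881 and DMSO wells.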

SMILES	activity change, negative = inhibition
COP(=S)(OC)Oc1ccc(Sc2ccc(OP(=S)(OC)OC)cc2)cc1	-19.3% (inactive)
Oc1ccc(Cl)cc1Cc1cc(Cl)ccc1O	-31.1% (inactive)
O=C(NC(=O)c1c(F)cccc1F)Nc1cc(Cl)c(OC(F)(F)C(F)C(F)(F)F)cc1Cl (centres undefined)	-17.9% (inactive)

Each molecule was assayed against Bile acid receptor (Homo sapiens) (UniProt Q96RI1) (assay: qHTS assay for small molecule antagonists of farnesoid X receptor signaling (AID 588526; note: potency is the fitted concentration of half-maximal effect)). Conditions: HEK293T FXR-UAS-bla, beta-lactamase ratio, antagonist mode; series mostly up to 76.7 µM; activity change, negative = inhibition: at the top concentration.
Summary of the method: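 Concentration-response titrations were fitted to the Hill equation for half-maximal inhibition and maximal response, with data normalised to 50 uM chenodeoxycholic acid and DMSO control wells. Cells: FXR-UAS-bla HEK293T, dialyzed FBS.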

Chain of Bile acid receptor (Homo sapiens) (Q96RI1 whole entry, looked up): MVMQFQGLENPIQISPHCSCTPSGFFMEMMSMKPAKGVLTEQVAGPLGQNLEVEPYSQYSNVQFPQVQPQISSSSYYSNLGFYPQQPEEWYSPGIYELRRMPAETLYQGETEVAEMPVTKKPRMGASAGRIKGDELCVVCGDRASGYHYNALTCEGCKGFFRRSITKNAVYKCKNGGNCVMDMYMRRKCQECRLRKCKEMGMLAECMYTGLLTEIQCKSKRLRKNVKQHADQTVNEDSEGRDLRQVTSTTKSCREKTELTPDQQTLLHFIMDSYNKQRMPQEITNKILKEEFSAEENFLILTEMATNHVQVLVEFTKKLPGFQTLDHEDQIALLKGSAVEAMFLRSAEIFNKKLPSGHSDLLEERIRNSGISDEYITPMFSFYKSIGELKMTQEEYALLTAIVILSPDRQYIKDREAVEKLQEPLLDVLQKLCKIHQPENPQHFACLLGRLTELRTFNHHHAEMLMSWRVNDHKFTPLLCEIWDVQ

SMILES	Potency	activity change, negative = inhibition
Oc1ccc(Cl)cc1Cc1cc(Cl)ccc1O	7.94 µM (active)	–
C[C@@H]1C[C@@H]([C@H](O)CC2CC(=O)NC(=O)C2)C(=O)[C@@H](C)C1	–	-16.3% (inactive)
O=C(NC(=O)c1c(F)cccc1F)Nc1cc(Cl)c(OC(F)(F)C(F)C(F)(F)F)cc1Cl (centres undefined)	–	-2.53% (inactive)
